Measured values published in publication PMC4552634, “A New Set of Chemical Starting Points with Plasmodium falciparum Transmission-Blocking Potential for Antimalarial Drug Discovery” (PLoS ONE, 2015).
About 3,200 (25%) of roughly 13,000 compounds showed an effect of 50% or more. The list shows a part of the results.

Each compound was assayed on P. falciparum stage V gametocytes. Details: 48 h, 5 µM; inhibitor.
Set-up: BacTiter-Glo ATP luminescence viability of purified stage V gametocytes in 384-well plates, per cent inhibition versus DMSO

Row | SMILES | % Inhibition [%]
1 | CCOC(=O)c1ccc(-n2c(C)cc(C=C3SC(=Nc4ccccc4)N(C4CCCC4)C3=O)c2C)cc1 [TCMDC-125697] | -3.505
2 | COc1ccc(CNC2CCN(C)CC2)cc1-c1ccc(S(=O)(=O)NCCc2ccccn2)cc1 [TCMDC-132246] | 50.8
3 | CCN(CCO)CCCC(C)Nc1ccnc2cc(Cl)ccc12 (stereo not drawn) [TCMDC-123987] | 30.66
4 | CCCCSc1ccc2nc(-c3c[nH]c4ccc(C#N)cc34)cn2c1 [TCMDC-134704] | -54.07
5 | O=S(=O)(c1ccccc1Cl)N1CCCCC(c2ccc(C(F)(F)F)cc2)=N1 [TCMDC-134532] | -26.8
6 | O=C(/C=C/c1ccc(Cl)c(Cl)c1)NCCCCCN1CCC(NC(=S)Nc2ccc(Cl)cc2Cl)CC1 [TCMDC-135902] | 24.59
7 | N#Cc1ccc2c(c1)CN(CCC1CCC(NC(=O)c3cc4cc(OC(F)(F)F)ccc4[nH]3)CC1)CC2 (stereo not drawn) [TCMDC-139160] | 23.56
8 | CCN=C1NC2=C(CC(C(C)(C)C)CC2)C2(CCC(C(C)(C)C)CC2)S1 (stereo not drawn) [TCMDC-131288] | 95.02
9 | Cc1cc2c(cc1Cl)N(C(=O)Nc1cc(F)cc(-c3cncnc3)c1)CC2 [TCMDC-139052] | -4.717
10 | CCC(C)C#Cc1c(C)nc(N)nc1N (stereo not drawn) [TCMDC-137729] | -55.19
11 | Cc1[nH]c(C)c(-c2ccc(-c3ccc(OC(F)(F)F)cc3)cc2)c(=O)c1Cl [TCMDC-136060] | 114.3
12 | Cc1c(C)c2c(c(C)c1O)CC[C@@](C)(C(=O)N1CCC(CN3CCC(c4c[nH]c5ccccc45)CC3)CC1)O2 [TCMDC-139899] | 79.54
13 | CCn1ncc2c(N3CCCC3=O)cc(C(=O)N[C@@H](Cc3ccccc3)[C@H](O)CNC(C)(C)c3cccc(OC)c3)cc21 [TCMDC-135063] | 45.35
14 | CCCC(C)Nc1nc(C)cc(N[C@@H](Cc2ccccc2)C(=O)Nc2ccccc2)n1 (stereo partly drawn) [TCMDC-134767] | -30.62
15 | COc1cccc(CCN(Cc2ccccc2-c2ccc(CNC3CC(C)(C)NC(C)(C)C3)cc2)C(=O)NC2CCCCC2)c1 [TCMDC-141577] | 108.7
16 | CC(C)C[C@H](NC(=O)[C@H](Cc1ccccc1)N(C[C@H](Cc1ccccc1)NC(=O)OC(C)(C)C)C(=O)C(F)(F)F)C(=O)NC1CCN(Cc2ccccc2)CC1 [TCMDC-132059] | -19.61
17 | O=c1cc(NCCCNC2CCOc3c(Cl)cccc32)[nH]c2ccccc12 (stereo not drawn) [TCMDC-139551] | -16.88
18 | COC(=O)c1sc(-c2ccc(Cl)cc2)cc1N(CCCN1CCC(N2CCCCC2)CC1)S(=O)(=O)c1ccc(C)cc1 [TCMDC-135561] | 98.34
19 | O=C(NC1CC1)c1ccc(N2CCCCN2CCc2ccccc2)c(C(F)(F)F)c1 [TCMDC-135276] | 0.5792
20 | COc1cc(N)c(Cl)cc1C(=O)NCC1CCN(c2nc(C)cc(C)n2)CC1 [TCMDC-124850] | 17.19
21 | COc1cc(C(=O)N2CCN(C(C)C)CC2)ccc1CN(C)CCCCN1CCN(c2cccc(Cl)c2Cl)CC1 [TCMDC-136506] | 104.3

Row | SMILES | % Inhibition [%]
22 | CC(C)Cc1ccc(N2CCN(CCCCNC(=O)c3ccc(NC(=O)c4ccc(Cl)c(Cl)c4)cc3)CC2)cc1 [TCMDC-138251] | -11.88
23 | Cc1noc(C)c1-c1cccc(CNCc2ccc(-c3ccc(-c4nc5cc(C(F)(F)F)ccc5[nH]4)s3)cc2)c1.O=C(O)C(F)(F)F [TCMDC-133062] | 33.98
24 | CCN(CC)CCNc1ccnc2ccc3ccccc3c12 [TCMDC-131800] | 5.083
25 | C(=Cc1ccccc1)C=NNc1ccnc2ccccc12 [TCMDC-142061] | -65.55
26 | O=C(O)C(F)(F)F.OC1CCCN(Cc2cccc(-c3ccc(-c4nc5cc(F)ccc5[nH]4)cc3)c2)C1 (stereo not drawn) [TCMDC-133820] | 3.122
27 | CN(C)c1ccc(CN2CCCCC(NC(=O)c3cc(-c4ccccc4F)cs3)C2)cc1 (stereo not drawn) [TCMDC-134471] | -62.25
28 | O=C(Nc1ccc(OC(F)(F)F)cc1)NC1CCN(c2ccnc3ccccc23)CC1 [TCMDC-133585] | -8.485
29 | CN1N=C2c3ccccc3CCC2C1c1ccc(C#N)cc1 (stereo not drawn) [TCMDC-123771] | -59.69
30 | CC1CN(Cc2ccc(-c3ccc(-c4nc5ccccc5[nH]4)cc3)cc2)CC(C)O1.O=C(O)C(F)(F)F (stereo not drawn) [TCMDC-133828] | -35.16
31 | CCOc1ccc(C=CC(=O)Nc2ccc3nc(N4CCOCC4)cc(C)c3c2)cc1OC [TCMDC-124420] | -58.06
32 | Cc1nc2ccc3ccc(CNc4ccc5c(c4)CN([C@@H](CCC(=O)O)C(=O)O)C5=O)cc3c2c(=O)[nH]1 [TCMDC-131928] | 20.65
33 | CN(C)S(=O)(=O)c1ccc(Nc2nc(NCCC3C=NC=N3)nc3cc[nH]c(=O)c23)cc1 (stereo not drawn) [TCMDC-135045] | -6.172
34 | Cc1cccc2nc(-c3ccc(-c4ccc(CNCC5CCCO5)cc4)s3)[nH]c12.O=C(O)C(F)(F)F (stereo not drawn) [TCMDC-133101] | 42.96
35 | CCN(CC)CCN(Cc1ccc(-c2ccc(C(F)(F)F)cc2)cc1)C(=O)Cn1c(CCc2ccc(F)cc2)nc(=O)c2sccc21 [TCMDC-140779] | 90.56
36 | CCCCN(Cc1cc(Cl)c(OCC)c(OC)c1)c1ccc(C(O)(C(F)(F)F)C(F)(F)F)cc1 [TCMDC-135622] | 2.509
37 | Cc1ccc(CNc2ccc3ncc(-c4cccc(C(=O)NCCN(C)C)c4)n3n2)c(C)c1 [TCMDC-136684] | 104.7
38 | Cc1cccc2[nH]c(-c3cccc(-c4cccc(CNC(C)C)c4)c3)nc12 [TCMDC-132738] | -9.933
39 | CCn1c(Cc2ccccc2)nnc1Sc1ccc([N+](=O)[O-])c(C#N)c1 [TCMDC-135236] | 79.04
40 | CCCCCCC(C)c1cc(OCCN(CC)CC)c2c(c1)OC(C)(C)C=C2c1ccncc1 (stereo not drawn) [TCMDC-131641] | 78.51
41 | CCCC(C)NC(=O)[C@H](CC1CCCCC1)NC(=O)c1ccc(O)c(-c2ccc(OC)cc2)c1 (stereo partly drawn) [TCMDC-140801] | 27.46
42 | COc1cccc(-c2ccc3ccnc(N)c3c2)c1 [TCMDC-133361] | 60.33
